# Reference: PubChem BioAssay (Tox21)
# A number with no mark means an inactive call. Results filed as inconclusive are left out. Entries that show only a call come without a potency. Active and inactive are the calls of the source. Unless noted, the call rests on the fitted dose curve; in most records, active means well fitted curve in the direction sought with a large enough effect in the repeat runs; inconclusive means weak or mixed curves; inactive means no such curve, though single readings can be large; an effect the other way counts as inactive or inconclusive.
# How the values were obtained:
# [1] = qHTS assay to identify small molecule antagonists of the estrogen receptor alpha (ER-alpha) signaling pathway using the BG1 cell line in the presence of 0.1 nM 17-beta-estradiol - cell viability counter screen (AID 1259241); further: nearly all actives have a fitted effect of over 40% in size; further: potency means the concentration at half of the fitted maximal effect
# Method in brief: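 Estradiol-stimulated (0.1 nM) VM7Luc4E2 cells exposed to compounds 22 hr; viability measured by fluorescence of cleaved CellTiter-Fluor substrate after 30 min.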
# [2] = qHTS assay to identify small molecule antagonists of the androgen receptor (AR) signaling pathway using the MDA cell line in the presence of 0.5 nM R1881 - cell viability counter screen (AID 1259242); further: nearly all actives have a fitted effect of over 45% in size
# Method in brief: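 MDA-kb2 cells (MMTV-luciferase, AR/GR responsive) were treated with compounds plus 0.5 nM R1881 (final) for 16 hr at 37C, 0% CO2. Viability was then read in the same wells as live-cell protease fluorescence (CellTiter-Fluor, 30 min).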
# [3] = target: Androgen receptor (Homo sapiens) (UniProt P10275); experiment: qHTS assay to identify small molecule antagonists of the androgen receptor (AR) signaling pathway using the MDA cell line in the presence of 0.5 nM R1881 (AID 1259243); further: nearly all actives have a fitted effect of over 50% in size
# Method in brief: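 MDA-kb2 cells (MMTV-luciferase, responsive to AR and GR) at 3,000/well, rested 5 h at 37C, 0% CO2, then given compounds plus 0.5 nM R1881 (final) for 16 hr. Luciferase read with ONE-Glo after 30 min at room temperature.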
# [4] = qHTS assay to identify small molecule HDAC inhibitors - cell viability counter screen (AID 1259365); further: series mostly up to about 92 µM; nearly all actives have a fitted effect of over 50% in size
# Method in brief: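 After overnight seeding at 1,500 cells per well, wild-type HCT-116 cultures took up compounds in DMSO for 2hr at 37 C. Viable cell content came from luminescence with CellTiter-Glo.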
# [5] = qHTS assay to identify small molecule antagonists of the sonic hedgehog signaling (Shh) pathway - cell viability counter screen (AID 1259367); further: nearly all actives have a fitted effect of over 55% in size; further: potency means the concentration at half of the fitted maximal effect
# Method in brief: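 Cells: 3T3 Gli1-Luc, 2,000/well, 4 hr pre-incubation. Compounds in DMSO, then conditioned medium. Incubation 24 hr, 37C, 5% CO2. CellTiter-Fluor at 23 hr, 1 hr, fluorescence.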
# [6] = qHTS assay to identify small molecule agonists of the sonic hedgehog signaling (Shh) pathway (AID 1259368; calls by dose curve;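 further: NIH/3T3-derived 3T3Gli1-Luc cells carrying a stable Gli1-driven firefly luciferase reporter; series mostly up to about 92 µM; nearly all actives have a fitted effect of over 15% in size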)
# Method in brief: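 NIH/3T3-derived 3T3Gli1-Luc cells with stably integrated Gli1-driven firefly luciferase, 2,000 cells/well, compounds added after 4 hr. Incubated 24 hr at 37C, 5% CO2; luminescence read after 30 min with luciferase reagent at room temperature.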
# [7] = target: Estrogen receptor beta (Homo sapiens) (UniProt Q92731); experiment: qHTS assay to identify small molecule agonists of the estrogen receptor beta (ER-beta) signaling pathway (AID 1259377; active means well fitted activation curve with a large enough effect in the signal ratio in the repeat runs, not every such curve was filed as active; the % refers to the signal ratio)
# Method in brief: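 Read-out: beta-lactamase FRET fluorescence. Cell line: ER-beta-UAS-bla HEK293T in 2% charcoal-stripped FBS. Exposure: 16 hr at 37C. Substrate step: 2 h at room temperature.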
# [8] = qHTS assay to identify small molecule agonists of the androgen receptor (AR) signaling pathway in the presence of an antagonist - cell viability counter screen (AID 1259379);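 further: MDA-kb2 human breast cancer cells carrying an MMTV luciferase reporter; series mostly up to about 92 µM; nearly all actives have a fitted effect of over 25% in size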
# Method in brief: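 MDA-kb2 cells (MMTV-luciferase, AR/GR), 3,000/well, 5 h attachment, then 3.0 µM nilutamide (final) and compounds at 15 concentrations. Viability by CellTiter-Fluor fluorescence after 16 h at 37 °C, 0% CO2, in the reporter wells.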
# [9] = target: Androgen receptor (Homo sapiens) (UniProt P10275); experiment: qHTS assay to identify small molecule agonists of the androgen receptor (AR) signaling pathway in the presence of an antagonist (AID 1259381; calls by dose curve; further: nearly all actives have a fitted effect of over 15% in size)
# Method in brief: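 MDA-kb2 cells carrying MMTV-luciferase (AR/GR responsive), 3,000 cells/well, co-treated with 3.0 uM nilutamide final. Compounds at 15 concentrations, 16 hr at 37C without CO2. Luciferase luminescence read after 30 min with ONE-Glo.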
# [10] = qHTS assay to identify small molecule antagonists of the estrogen receptor beta (ER-beta) signaling pathway - cell viability counter screen (AID 1259382);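 further: HEK293T cells carrying ER-beta-UAS-bla reporter stimulated with estradiol; series mostly up to about 92 µM; nearly all actives have a fitted effect of over 55% in size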
# Method in brief: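 ER-beta-UAS-bla HEK293T cells in 2% charcoal-stripped FBS medium, treated with compound plus 1 nM 17-beta-estradiol for 16 h at 37C. Viability read by CellTiter-Glo luminescence after 30 min at room temperature in the same wells.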
# [11] = qHTS assay to identify small molecule agonists or antagonists of the thyroid stimulating hormone receptor (TSHR) signaling pathway - wild type cell line counter screen (AID 1259384; calls by dose curve; further: potency means the concentration at half of the fitted maximal effect)
# Method in brief: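 Counter screen in untransfected Hek293: compounds (15-point titration, triplicate) plus phosphodiesterase inhibitor Ro20-1724 added after 18 h plating; 30 min RT. Intracellular cAMP via competitive d2/cryptate immunoassay, 1 h incubation.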
# [12] = target: Thyrotropin receptor (Homo sapiens) (UniProt P16473); experiment: qHTS assay to identify small molecule antagonists of the thyroid stimulating hormone receptor (TSHR) signaling pathway (AID 1259385; calls by dose curve; further: nearly all actives have a fitted effect of over 20% in size)
# Method in brief: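 Antagonist mode: compound-treated TSHR-expressing HEK293 cells were stimulated with 1.5 ng/mL TSH (final) in presence of Ro20-1724 for 30 min at RT. HTRF cAMP detection after 1 h; each compound tested at 15 concentrations, triplicate.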
# [13] = qHTS assay to identify small molecule phospholipidosis (PLD) inducers (AID 1259344; active means well fitted curve in the direction sought with a large enough effect; an effect the other way counts as inactive or inconclusive)
# Method in brief: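 Phospholipidosis is scored by imaging LipidTOX-stained pits in HepG2 cells exposed to compound for 24 h at 37 C; pit counts and integrated intensities per well and per cell serve as outputs.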
# [14] = qHTS assay to identify small molecule HDAC inhibitors (AID 1259364); further: nearly all actives have a fitted effect of over 45% in size; further: potency means the concentration at half of the fitted maximal effect
# Method in brief: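 Wild-type HCT-116 cells, plated overnight at 37 C, exposed to compounds 2 hr at 37 C; luminogenic HDAC-Glo substrate then added 30 min at room temperature. Luminescence reports relative endogenous class I/II HDAC activity.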
# [15] = qHTS assay to identify small molecule agonists of the sonic hedgehog signaling (Shh) pathway - cell viability counter screen (AID 1259366); further: nearly all actives have a fitted effect of over 50% in size; further: potency means the concentration at half of the fitted maximal effect
# Method in brief: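 Same-well cytotoxicity read. Gli1-Luc reporter 3T3 cells; compounds 24hr, 37C/5% CO2; CellTiter-Fluor fluorescence.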
# [16] = qHTS assay to identify small molecule antagonists of the sonic hedgehog signaling (Shh) pathway (AID 1259369; calls by dose curve; further: nearly all actives have a fitted effect of over 45% in size; further: potency means the concentration at half of the fitted maximal effect)
# Method in brief: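 NIH/3T3-derived Gli1-Luc reporter cells plated 4 h, dosed with compound, then stimulated with conditioned medium for 24 h at 37 C. Firefly luciferase luminescence read after 30 min with detection reagent at room temperature.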
# [17] = target: Estrogen receptor beta (Homo sapiens) (UniProt Q92731); experiment: qHTS assay to identify small molecule antagonists of the estrogen receptor beta (ER-beta) signaling pathway (AID 1259378; active means well fitted inhibition curve with a large enough effect in the signal ratio in the repeat runs, not every such curve was filed as active; the % refers to the signal ratio)
# Method in brief: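 Antagonist mode: compounds added to beta-lactamase reporter HEK293T ER-beta-UAS cells stimulated with E2 (1nM final), 16 hr at 37C. LiveBLAzer B/G FRET substrate, 2 hours room temperature, fluorescence read-out.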
# [18] = qHTS assay to identify small molecule agonists of the estrogen receptor beta (ER-beta) signaling pathway - cell viability counter screen (AID 1259380); further: nearly all actives have a fitted effect of over 30% in size
# Method in brief: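 ER-beta-UAS-bla HEK293T cells in medium with 2% charcoal-stripped FBS, pre-incubated 6 hr, then treated 16 hr at 37C. Cytotoxicity read in the same wells by CellTiter-Glo luminescence after 30 min at room temperature.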
# [19] = target: Estrogen receptor (Homo sapiens) (UniProt P03372); experiment: qHTS assay to identify small molecule antagonists of the estrogen receptor alpha (ER-alpha) signaling pathway using the BG1 cell line in the presence of 0.1 nM 17-beta-estradiol (AID 1259244); further: nearly all actives have a fitted effect of over 50% in size
# Method in brief: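 VM7Luc4E2 cells (endogenous full-length ER-alpha, 4×ERE-luciferase), kept 5 days in phenol red-free, charcoal-stripped FBS medium; 4,000 cells/well. Compounds added with 0.1 nM (final) 17beta-estradiol, 22 hr at 37C; luminescence read with ONE-Glo after 30 min.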
# [20] = target: Estrogen receptor (Homo sapiens) (UniProt P03372); experiment: qHTS assay to identify small molecule agonists of the estrogen receptor alpha (ER-alpha) signaling pathway in the presence of an antagonist (AID 1259383; calls by dose curve; further: top concentration of the series differs between compounds; nearly all actives have a fitted effect of over 15% in size)
# Method in brief: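 VM7Luc4E2 cells express endogenous full-length ER-alpha with an ERE-luciferase reporter and were hormone-deprived for 5 days. Compounds at 15 concentrations were added with 10.0nM ICI-182,780 for 22hr at 37C. Luminescence was read with ONE-Glo.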
# Sequence of Estrogen receptor (Homo sapiens) (P03372 whole entry, looked up): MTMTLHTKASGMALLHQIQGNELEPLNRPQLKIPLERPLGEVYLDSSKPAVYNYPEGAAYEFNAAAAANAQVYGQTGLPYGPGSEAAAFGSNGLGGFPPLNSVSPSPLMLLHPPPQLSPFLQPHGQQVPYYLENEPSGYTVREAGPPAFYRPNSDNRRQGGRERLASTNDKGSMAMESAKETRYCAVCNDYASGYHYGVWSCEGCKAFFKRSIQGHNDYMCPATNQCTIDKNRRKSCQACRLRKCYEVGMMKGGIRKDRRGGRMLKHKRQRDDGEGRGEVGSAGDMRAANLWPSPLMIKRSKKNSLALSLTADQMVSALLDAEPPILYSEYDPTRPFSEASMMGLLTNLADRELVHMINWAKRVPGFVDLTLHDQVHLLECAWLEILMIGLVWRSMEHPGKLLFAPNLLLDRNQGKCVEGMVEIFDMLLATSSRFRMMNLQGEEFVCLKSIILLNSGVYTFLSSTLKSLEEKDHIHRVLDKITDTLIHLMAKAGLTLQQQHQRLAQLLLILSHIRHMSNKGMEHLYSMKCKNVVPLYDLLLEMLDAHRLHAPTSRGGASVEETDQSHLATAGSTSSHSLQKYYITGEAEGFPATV
# Sequence of Thyrotropin receptor (Homo sapiens) (P16473 whole entry, looked up): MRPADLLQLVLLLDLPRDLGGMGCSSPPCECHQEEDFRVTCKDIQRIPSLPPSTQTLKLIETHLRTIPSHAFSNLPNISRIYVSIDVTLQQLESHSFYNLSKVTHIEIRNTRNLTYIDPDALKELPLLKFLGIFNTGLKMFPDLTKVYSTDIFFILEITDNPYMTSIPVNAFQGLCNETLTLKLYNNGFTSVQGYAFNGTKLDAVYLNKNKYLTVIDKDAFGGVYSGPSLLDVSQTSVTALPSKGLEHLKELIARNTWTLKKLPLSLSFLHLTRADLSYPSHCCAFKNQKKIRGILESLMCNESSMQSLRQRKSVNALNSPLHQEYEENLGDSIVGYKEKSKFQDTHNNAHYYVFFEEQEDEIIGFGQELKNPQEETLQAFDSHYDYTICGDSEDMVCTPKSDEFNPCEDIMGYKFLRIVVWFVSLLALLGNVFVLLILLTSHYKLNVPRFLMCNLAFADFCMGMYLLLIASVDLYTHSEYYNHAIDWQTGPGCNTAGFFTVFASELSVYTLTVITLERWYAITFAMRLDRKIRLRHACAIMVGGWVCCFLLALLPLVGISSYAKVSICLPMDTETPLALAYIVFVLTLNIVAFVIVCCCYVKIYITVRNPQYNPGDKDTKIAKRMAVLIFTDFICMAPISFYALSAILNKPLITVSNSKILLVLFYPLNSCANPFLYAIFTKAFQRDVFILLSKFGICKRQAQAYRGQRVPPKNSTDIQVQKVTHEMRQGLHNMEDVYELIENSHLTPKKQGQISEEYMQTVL
# Sequence of Androgen receptor (Homo sapiens) (P10275 whole entry, looked up): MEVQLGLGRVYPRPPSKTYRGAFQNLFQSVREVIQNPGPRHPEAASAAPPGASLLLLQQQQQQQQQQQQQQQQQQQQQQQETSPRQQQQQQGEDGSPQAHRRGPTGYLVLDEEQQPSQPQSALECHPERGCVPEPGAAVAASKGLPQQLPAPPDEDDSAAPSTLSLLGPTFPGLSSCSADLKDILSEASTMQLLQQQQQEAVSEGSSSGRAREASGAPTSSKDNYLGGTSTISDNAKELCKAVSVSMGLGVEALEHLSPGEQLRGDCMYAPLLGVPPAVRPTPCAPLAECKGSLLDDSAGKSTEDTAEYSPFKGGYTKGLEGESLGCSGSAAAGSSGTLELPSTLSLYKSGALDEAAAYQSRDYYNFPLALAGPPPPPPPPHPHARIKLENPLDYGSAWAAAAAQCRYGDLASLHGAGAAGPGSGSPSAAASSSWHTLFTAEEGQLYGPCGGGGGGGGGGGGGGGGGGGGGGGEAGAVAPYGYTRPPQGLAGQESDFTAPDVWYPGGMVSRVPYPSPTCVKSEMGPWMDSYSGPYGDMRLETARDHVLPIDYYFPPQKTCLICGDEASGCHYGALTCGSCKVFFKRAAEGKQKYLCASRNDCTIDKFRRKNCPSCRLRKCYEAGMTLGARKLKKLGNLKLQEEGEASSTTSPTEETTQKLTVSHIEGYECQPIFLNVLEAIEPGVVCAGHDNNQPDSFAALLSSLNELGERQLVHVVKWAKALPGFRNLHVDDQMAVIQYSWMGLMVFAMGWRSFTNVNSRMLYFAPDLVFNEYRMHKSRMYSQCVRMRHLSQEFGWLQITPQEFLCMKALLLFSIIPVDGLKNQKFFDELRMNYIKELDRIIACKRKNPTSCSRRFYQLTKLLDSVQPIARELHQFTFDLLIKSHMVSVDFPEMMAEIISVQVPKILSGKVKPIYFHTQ
# Sequence of Estrogen receptor beta (Homo sapiens) (Q92731 whole entry, looked up): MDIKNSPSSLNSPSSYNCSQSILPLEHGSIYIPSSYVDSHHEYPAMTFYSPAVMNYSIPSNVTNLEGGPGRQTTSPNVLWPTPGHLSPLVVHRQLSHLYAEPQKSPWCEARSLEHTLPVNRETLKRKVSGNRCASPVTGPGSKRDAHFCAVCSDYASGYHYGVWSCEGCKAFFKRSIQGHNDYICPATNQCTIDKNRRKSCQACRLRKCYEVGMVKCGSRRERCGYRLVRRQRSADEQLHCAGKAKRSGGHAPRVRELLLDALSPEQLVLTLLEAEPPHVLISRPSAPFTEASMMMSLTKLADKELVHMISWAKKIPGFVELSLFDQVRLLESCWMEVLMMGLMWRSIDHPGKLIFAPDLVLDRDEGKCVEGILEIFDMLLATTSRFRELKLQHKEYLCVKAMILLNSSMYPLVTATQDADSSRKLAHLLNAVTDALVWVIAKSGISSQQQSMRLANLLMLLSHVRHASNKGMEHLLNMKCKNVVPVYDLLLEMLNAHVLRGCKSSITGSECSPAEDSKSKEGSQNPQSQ
Structure (SMILES),Potency [1],Potency [2],Potency [3],Potency [4],Potency [5],Potency [6],Potency [7],Potency [8],Potency [9],Potency [10],Potency [11],Potency [12],Potency [13],Potency [14],Potency [15],Potency [16],Potency [17],Potency [18],Potency [19],Potency [20]
O=C(O)c1cc(Cl)cc(Cl)c1O,inactive,inactive,inactive,inactive,inactive,inactive,inactive,inactive,inactive,inactive,inactive,inactive,–,–,–,–,–,–,–,–
O=C1CC[C@@H](C(=O)O)N1,inactive,inactive,inactive,inactive,inactive,–,inactive,inactive,inactive,inactive,inactive,inactive,inactive,inactive,inactive,inactive,inactive,inactive,–,–
CCc1ccc(C)cc1,inactive,inactive,inactive,inactive,inactive,inactive,inactive,inactive,inactive,inactive,–,–,–,inactive,inactive,inactive,inactive,–,–,–
O=C(O)CCC(=O)c1ccc(-c2ccccc2)cc1,inactive,inactive,inactive,inactive,inactive,–,inactive,inactive,inactive,inactive,inactive,inactive,inactive,13.3 µM (active),–,inactive,–,inactive,–,–
O=C(O)/C=C/c1ccc(O)c(O)c1,inactive,inactive,inactive,inactive,inactive,inactive,–,inactive,inactive,inactive,–,inactive,–,inactive,inactive,inactive,–,inactive,–,–
Cc1oc(=O)oc1COC(=O)[C@@H]1N2C(=O)[C@@H](NC(=O)[C@H](N)c3ccccc3)[C@H]2SC1(C)C,inactive,inactive,inactive,inactive,inactive,–,inactive,inactive,inactive,inactive,inactive,–,–,inactive,inactive,inactive,inactive,inactive,inactive,inactive
O=C(Oc1ccccc1)c1ccc2ccccc2c1O,inactive,inactive,inactive,inactive,inactive,inactive,–,inactive,inactive,inactive,inactive,–,–,9.69 µM (active),inactive,inactive,–,–,inactive,–
CCCCC[C@H](O)/C=C/[C@H]1[C@H](O)CC(=O)[C@@H]1C/C=C\CCCC(=O)O,inactive,inactive,–,–,inactive,–,–,inactive,inactive,inactive,0.0174 µM (active),inactive,inactive,inactive,–,0.006 µM (active),–,inactive,inactive,inactive
CC[C@H]1OC(=O)[C@H](C)[C@@H](O[C@H]2C[C@@](C)(OC)[C@@H](O)[C@H](C)O2)[C@H](C)[C@@H](O[C@@H]2O[C@H](C)C[C@H](N(C)C)[C@H]2O)[C@](C)(O)C[C@@H](C)/C(=N\OCOCCOC)[C@H](C)[C@@H](O)[C@]1(C)O,10.2 µM (active),inactive,–,inactive,8.07 µM (active),–,–,inactive,–,inactive,inactive,inactive,inactive,inactive,5.09 µM (active),12.8 µM (active),–,–,inactive,inactive
